Our source for the outcome and AC50 values is PubChem BioAssay (EPA / NIEHS).

Read-out in test [1]: Monocyte Chemoattractant Protein-1 (MCP1), CCL2 (gene 6347)
The test is described as follows: BSK_LPS_MCP1: BioMAP Diversity Plus: LPS Assay for Monocyte Chemoattractant Protein-1 (MCP1) Biomarker Activity (AID 2283081).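 As to AC50: secreted MCP-1 protein quantified by ELISA in culture supernatant.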 The settings on record: primary human HUVEC with PBMC; actives raise or lower the signal. An outline of the steps:
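ELISA read-out of MCP-1 after 24 h chemical dosing of a human umbilical vein endothelial cell/peripheral blood mononuclear cell co-culture stimulated with LPS. Gain or loss of signal fitted relative to DMSO controls.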

A short description of test [2]: BSK_LPS_PGE2: BioMAP Diversity Plus: LPS Assay for Prostaglandin E2 (PGE2) Biomarker Activity (AID 2283082).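 As to AC50: secreted prostaglandin E2 measured by ELISA in LPS-stimulated co-culture.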 Particulars: primary human HUVEC with PBMC; actives raise or lower the signal. An outline of the steps:
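Compounds were added to the LPS co-culture of endothelium and PBMC, and PGE2 was measured by ELISA after 24 h. Responses in either direction were fitted with DMSO as baseline.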

Read-out in test [3]: Macrophage colony-stimulating factor (MCSF), CSF1 (gene 1435)
The test is described as follows: BSK_LPS_MCSF: BioMAP Diversity Plus: LPS Assay for Macrophage colony-stimulating factor (MCSF) Biomarker Activity (AID 2283083). Particulars: primary human HUVEC with PBMC; actives raise or lower the signal. An outline of the steps:
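HUVEC + PBMC co-culture (human primary), 24 h post-dose; M-CSF by ELISA; gain/loss of signal fitted bidirectionally vs DMSO baseline.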

Read-out in test [4]: Tissue Factor, F3 (gene 2152)
The test is described as follows: BSK_LPS_TissueFactor: BioMAP Diversity Plus: LPS Assay for Tissue Factor Biomarker Activity (AID 2283084). The settings on record: primary human HUVEC with PBMC; actives raise or lower the signal. The gist of the method: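 HUVEC/PBMC co-culture, LPS-activated; CD142 ELISA read 24 h post-dose; bidirectional curve fit vs DMSO negative control.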

Read-out in test [5]: Tumor necrosis factor (Homo sapiens) (UniProt P01375)
The test is described as follows: BSK_LPS_TNFa: BioMAP Diversity Plus: LPS Assay for Tumour Necrosis Factor alpha (TNFa) Biomarker Activity (AID 2283085).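 As to AC50: TNFa protein level quantified by ELISA in the co-culture.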 The settings on record: primary human HUVEC with PBMC; actives raise or lower the signal. The gist of the method: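 Cells (umbilical vein endothelium plus peripheral blood mononuclear cells) were dosed with chemical, incubated 24 h, then TNFa was quantified by ELISA; values derive from bidirectional fitting with DMSO as baseline.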

Read-out in test [6]: Vascular cell adhesion molecule 1 (VCAM1), VCAM1 (gene 7412)
The test is described as follows: BSK_LPS_VCAM1: BioMAP Diversity Plus: LPS Assay for Vascular cell adhesion molecule 1 (VCAM1) Biomarker Activity (AID 2283086). The settings on record: primary human HUVEC with PBMC; actives raise or lower the signal. The gist of the method:
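Cells are dosed in an LPS-stimulated endothelial/mononuclear co-culture and, after 24 h, VCAM-1 is quantified by ELISA. Activity in either direction is fitted relative to the DMSO negative control.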

Read-out in a further test: CD38, CD38 (gene 952)
Description: BSK_SAg_CD38: BioMAP Diversity Plus: SAg Assay for CD38 Biomarker Activity (AID 2283087). Particulars: primary human HUVEC with PBMC; actives raise or lower the signal. An outline of the steps:
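CD38 quantified by ELISA (fluorescence) in a superantigen-activated endothelial cell–PBMC co-culture at 24 h post-dose. Activity fitted in both directions relative to DMSO; parallel SRB and Alamar Blue cytotoxicity read-outs.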

Read-out in a further test: CD40, CD40 (gene 958)
The test is described as follows: BSK_SAg_CD40: BioMAP Diversity Plus: SAg Assay for CD40 Biomarker Activity (AID 2283088). Particulars: primary human HUVEC with PBMC; actives raise or lower the signal. The gist of the method: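 HUVEC/PBMC co-culture, 24 h post-dose; CD40 by ELISA, fluorescence intensity; bidirectional fit vs DMSO negative control.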

Read-out in the next test: CD69, CD69 (gene 969)
Description: BSK_SAg_CD69: BioMAP Diversity Plus: SAg Assay for CD69 Biomarker Activity (AID 2283089).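 As to AC50: cell surface CD69 protein quantified by ELISA with fluorescence detection.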 The settings on record: primary human HUVEC with PBMC; actives raise or lower the signal. An outline of the steps: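 HUVEC co-cultured with PBMC were dosed with chemical, and CD69 was measured by ELISA with fluorescence read-out 24 h later. Bidirectional curve fitting used DMSO as negative control and activity baseline.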

Read-out in test [7]: Monocyte Chemoattractant Protein-1 (MCP1), CCL2 (gene 6347)
The test is described as follows: BSK_SAg_MCP1: BioMAP Diversity Plus: SAg Assay for Monocyte Chemoattractant Protein-1 (MCP1) Biomarker Activity (AID 2283090). Particulars: primary human HUVEC with PBMC; actives raise or lower the signal. The gist of the method:
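Values derive from bidirectional fitting of ELISA-measured MCP1 against DMSO controls. Readings were taken 24 h after dosing human vascular endothelial cells co-cultured with peripheral blood mononuclear cells under superantigen stimulation.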

Read-out in test [8]: E-selectin (Homo sapiens) (UniProt P16581)
The test is described as follows: BSK_SAg_Eselectin: BioMAP Diversity Plus: SAg Assay for Eselectin Biomarker Activity (AID 2283091). Particulars: primary human HUVEC with PBMC; actives raise or lower the signal. An outline of the steps:
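E-selectin ELISA readout at 24 h post-dosing in human umbilical vein endothelial cell/PBMC co-culture; gain or loss of signal fitted relative to DMSO baseline.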

Read-out in test [9]: Monokine induced gamma interferon (MIG), CXCL9 (gene 4283)
The test is described as follows: BSK_SAg_MIG: BioMAP Diversity Plus: SAg Assay for Monokine induced gamma interferon (MIG) Biomarker Activity (AID 2283092). Particulars: primary human HUVEC with PBMC; actives raise or lower the signal. The gist of the method: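 HUVEC plus human PBMC co-culture, chemicals dosed and MIG (CXCL9) quantified by ELISA at 24 h. Bidirectional curve fitting against DMSO as negative control and baseline, so both gain and loss of signal count as activity.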

Test [10] is described as follows: BSK_SAg_PBMCCytotoxicity: PBMC Cytotoxicity Assessment in the BioMAP Diversity Plus: SAg Assay (AID 2283093).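 Also: PBMC viability measured as Alamar Blue reduction fluorescence at 546/580 nm; fitted both ways against DMSO so a hit may be loss or gain of signal.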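 As to AC50: PBMC superantigen activated with SEB plus TSST-1 one hour after compound addition.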 The settings on record: primary human HUVEC with PBMC. The gist of the method:
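Alamar Blue reduction (6 h, ex/em 546/580 nm) read after 90 h culture of PBMC pre-dosed 1 h then stimulated with SEB plus TSST-1, 20 ng/mL each. Gain or loss of signal fitted relative to DMSO.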

Test [11] can be described thus: BSK_SAg_Proliferation: Cell Proliferation Assessment in the BioMAP Diversity Plus: SAg Assay (AID 2283095).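 Also: relative cell number as total protein by SRB absorbance in sub-confluent culture.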 The settings on record: primary human HUVEC with PBMC. An outline of the steps:
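Absorbance of sulforhodamine B at 560 nm reports total protein in a human vascular endothelial/PBMC co-culture after 96 h chemical exposure. Gain or loss of signal is fitted in both directions against DMSO.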

Read-out in test [12]: Interleukin-8 (IL8), CXCL8 (gene 3576)
Description: BSK_SAg_IL8: BioMAP Diversity Plus: SAg Assay for Interleukin-8 (IL8) Biomarker Activity (AID 2283094). Particulars: primary human HUVEC with PBMC; actives raise or lower the signal. The gist of the method: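 Chemicals were dosed onto a human endothelial–PBMC co-culture, and IL-8 was quantified by ELISA after 24 h. Both increases and decreases were fitted relative to DMSO.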

The nature of test [13]: BSK_SAg_SRB: Viability Assessment in the BioMAP Diversity Plus: SAg Assay (AID 2283096).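 Also: cells read one day after compound addition; hits may be either gain or loss of signal compared with DMSO.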 The settings on record: primary human HUVEC with PBMC. The gist of the method: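 SRB absorbance at 560 nm served as the viability read-out. Cells (HUVEC plus peripheral blood mononuclear cells) were TCA-fixed and stained 24 h post-dosing; activity fitted in both directions against DMSO controls.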

Test [14] has as its target Cytochrome P450 2C18 (Homo sapiens) (UniProt P33260). Description: NVS_ADME_hCYP2C18: NovaScreen (NVS) CYP450-related Enzyme Activity (ADME) Assay for human CYP2C18 (AID 2283103). The gist of the method: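 Enzyme activity measured by fluorescence 0.5 h after compound addition, using recombinant CYP2C18 and a specific substrate. Actives from duplicate 10 uM screening were retested in concentration series (top 20 uM); acetonitrile served as negative baseline.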

In test [15] the target is human CYP19A1, CYP19A1 (gene 1588) (UniProt P11511). The test is described as follows: NVS_ADME_hCYP19A1: NovaScreen (NVS) CYP450-related Enzyme Activity (ADME) Assay for human CYP19A1 (AID 2283098; active = hit-call score of the fitted dose curve at least 0.9, where 1 is the maximum;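 as to AC50: potency for inhibitors seen as loss of fluorescent enzyme signal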). An outline of the steps: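 Primary testing was in duplicate at a single 10 uM concentration, with actives followed up in concentration-response series. Fluorescence read-out of recombinant enzyme activity at 0.5 h, cell-free. Acetonitrile was the negative-control baseline.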
Sequence of human CYP19A1, CYP19A1 (gene 1588) (P11511 whole entry, looked up): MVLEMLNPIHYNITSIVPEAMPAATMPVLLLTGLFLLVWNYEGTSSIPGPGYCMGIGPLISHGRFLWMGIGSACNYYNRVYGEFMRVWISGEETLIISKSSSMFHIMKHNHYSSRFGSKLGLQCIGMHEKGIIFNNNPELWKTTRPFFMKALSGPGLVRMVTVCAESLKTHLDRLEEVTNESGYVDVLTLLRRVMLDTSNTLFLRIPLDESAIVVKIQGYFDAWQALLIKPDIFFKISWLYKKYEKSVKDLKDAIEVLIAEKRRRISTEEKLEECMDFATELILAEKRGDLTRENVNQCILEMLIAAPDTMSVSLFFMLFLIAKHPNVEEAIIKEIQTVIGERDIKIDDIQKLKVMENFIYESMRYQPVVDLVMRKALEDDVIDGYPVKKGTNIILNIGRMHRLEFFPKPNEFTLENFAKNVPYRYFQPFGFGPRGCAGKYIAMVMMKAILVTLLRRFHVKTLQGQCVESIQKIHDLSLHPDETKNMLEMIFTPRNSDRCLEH

For test [16], the target named is human CYP1A2, CYP1A2 (gene 1544) (UniProt P05177). The test is described as follows: NVS_ADME_hCYP1A2: NovaScreen (NVS) CYP450-related Enzyme Activity (ADME) Assay for human CYP1A2 (AID 2283102; active = hit-call score of the fitted dose curve at least 0.9, where 1 is the maximum;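 as to AC50: potency for inhibition since loss of fluorescence marks reduced CYP1A2 activity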). An outline of the steps: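 Fluorescence-intensity enzyme activity read-out, taken 0.5 h post-dosing, using insect-cell-derived recombinant CYP1A2 and specific fluorescent substrate. Acetonitrile served as negative control/baseline. Single-concentration duplicate screen at 10 uM, then concentration-response follow-up.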
Sequence of human CYP1A2, CYP1A2 (gene 1544) (P05177 whole entry, looked up): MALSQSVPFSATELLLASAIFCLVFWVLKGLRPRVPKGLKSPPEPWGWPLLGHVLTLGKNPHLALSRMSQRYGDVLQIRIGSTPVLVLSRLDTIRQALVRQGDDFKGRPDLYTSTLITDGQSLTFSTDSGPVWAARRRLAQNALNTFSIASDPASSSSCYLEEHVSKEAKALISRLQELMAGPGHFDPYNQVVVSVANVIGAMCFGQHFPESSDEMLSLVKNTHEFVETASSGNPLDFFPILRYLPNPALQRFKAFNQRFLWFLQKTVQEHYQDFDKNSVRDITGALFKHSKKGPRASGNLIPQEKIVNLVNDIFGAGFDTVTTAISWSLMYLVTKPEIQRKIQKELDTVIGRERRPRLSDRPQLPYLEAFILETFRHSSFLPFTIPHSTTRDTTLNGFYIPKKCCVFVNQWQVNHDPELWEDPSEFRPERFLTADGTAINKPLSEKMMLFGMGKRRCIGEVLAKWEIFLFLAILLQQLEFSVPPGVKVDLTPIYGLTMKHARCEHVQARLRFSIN

SMILES strings stand for the structures. Values joined by “and” are separate entries in the source; they are usually repeats but may differ in a detail not shown here. Equal values may be shown once. Results filed as inconclusive are left out. Some compounds were tested as several samples or in several runs, with calls that do not always agree. Active and inactive are the calls of the source. The calls were made as follows, unless noted: active = hit-call score of the fitted dose curve at least 0.9, where 1 is the maximum; inactive = score below 0.9.

As usually defined, the AC50 is the concentration at which the activity in the assay is half-maximal.

Sequence of Tumor necrosis factor (Homo sapiens) (P01375 whole entry, looked up): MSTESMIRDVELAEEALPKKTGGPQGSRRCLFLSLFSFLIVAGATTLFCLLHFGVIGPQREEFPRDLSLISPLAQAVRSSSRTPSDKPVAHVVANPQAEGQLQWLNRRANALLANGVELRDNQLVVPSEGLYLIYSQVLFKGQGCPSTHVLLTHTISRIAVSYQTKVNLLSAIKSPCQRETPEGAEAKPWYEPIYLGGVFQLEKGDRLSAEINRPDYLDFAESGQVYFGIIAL
Sequence of E-selectin (Homo sapiens) (P16581 whole entry, looked up): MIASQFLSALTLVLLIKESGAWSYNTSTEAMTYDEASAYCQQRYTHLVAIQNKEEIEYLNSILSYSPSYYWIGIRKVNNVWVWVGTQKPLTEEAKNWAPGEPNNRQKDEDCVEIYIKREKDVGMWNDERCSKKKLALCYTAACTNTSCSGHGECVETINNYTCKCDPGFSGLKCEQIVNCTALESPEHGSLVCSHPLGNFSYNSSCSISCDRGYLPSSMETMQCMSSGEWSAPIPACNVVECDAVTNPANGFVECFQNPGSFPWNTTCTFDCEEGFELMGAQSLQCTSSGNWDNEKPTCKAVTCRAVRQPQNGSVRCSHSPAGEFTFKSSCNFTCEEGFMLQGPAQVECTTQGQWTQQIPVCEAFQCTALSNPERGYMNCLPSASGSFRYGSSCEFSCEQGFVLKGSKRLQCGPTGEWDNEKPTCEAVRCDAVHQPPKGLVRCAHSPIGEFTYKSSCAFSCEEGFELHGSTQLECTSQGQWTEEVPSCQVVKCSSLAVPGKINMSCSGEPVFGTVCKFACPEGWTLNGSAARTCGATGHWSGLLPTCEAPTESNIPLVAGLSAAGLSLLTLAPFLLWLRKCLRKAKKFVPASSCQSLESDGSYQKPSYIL
Sequence of Cytochrome P450 2C18 (Homo sapiens) (P33260 whole entry, looked up): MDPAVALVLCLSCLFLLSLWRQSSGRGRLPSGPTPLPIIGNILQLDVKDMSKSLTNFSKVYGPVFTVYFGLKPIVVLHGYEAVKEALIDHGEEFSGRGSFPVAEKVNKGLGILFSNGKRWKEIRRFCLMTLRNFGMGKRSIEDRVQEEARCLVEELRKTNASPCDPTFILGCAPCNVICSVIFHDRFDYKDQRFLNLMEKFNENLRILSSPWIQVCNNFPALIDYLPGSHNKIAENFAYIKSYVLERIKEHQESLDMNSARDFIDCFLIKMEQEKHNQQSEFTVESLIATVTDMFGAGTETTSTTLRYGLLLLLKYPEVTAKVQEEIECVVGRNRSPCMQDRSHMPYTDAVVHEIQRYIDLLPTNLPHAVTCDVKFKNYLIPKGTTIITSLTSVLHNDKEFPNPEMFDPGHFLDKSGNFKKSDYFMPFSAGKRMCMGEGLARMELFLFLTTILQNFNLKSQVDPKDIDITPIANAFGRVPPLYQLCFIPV

Regarding `O=S(=O)(c1ccc(Cl)cc1)c1cc(Cl)c(Cl)cc1Cl`, the result in [1], in test [2], in test [3], in test [4], in [5] and in test [6] was inactive. The outcome in the test with CD40, CD40 (gene 958) was “inactive”; with CD69, CD69 (gene 969), “inactive”; in test [7] it was “inactive”; in [8] it was “inactive”; in test [9], “inactive”; in test [10], “inactive”. Further, the AC50 with CD38, CD38 (gene 952) was 3.97 µM (active); in test [11], 10.8 µM (active).

Turning to `O=c1oc2ccccc2c(O)c1C(CC(O)c1ccc(-c2ccc(Br)cc2)cc1)c1ccccc1` (stereo unspecified), the AC50 in [1] was 19.1 µM (active); in test [3] it was 12.8 µM (active); in test [4] it was 19.1 µM (active); with CD38, CD38 (gene 952), 23 µM (active); in the test with CD40, CD40 (gene 958) it was 14.1 µM (active); with CD69, CD69 (gene 969) it was 19.1 µM (active). Further, the half-maximal activity concentration (AC50) was 22.6 µM (active) in test [7]; 28.6 µM (active) in [8]; 33.3 µM (active) in [9]; 23.5 µM (active) in test [10]; 26.4 µM (active) in test [11]. For the same compound, the outcome in [2], in test [5] and in test [12] was inactive.

With `CC1(C)[C@H](C(=O)O[C@H](C#N)c2cccc(Oc3ccccc3)c2)[C@@H]1/C=C(\Cl)C(F)(F)F`, the outcome was “inactive” in test [1]; “inactive” in [3]; “inactive” in test [4]; “inactive” in [5]; “inactive” with CD38, CD38 (gene 952); “inactive” with CD69, CD69 (gene 969). Also, the outcome in test [7], in test [8], in test [9], in [10], in test [12] and in test [13] was inactive. Also, the AC50 was 904 nM (active) and 862 nM (active) in test [2]; 2.79 µM (active) in test [5]; 5.06 µM (active) with CD38, CD38 (gene 952); 4.51 µM (active) in the test with CD40, CD40 (gene 958); 3.39 µM (active) in the test with CD69, CD69 (gene 969); 17.1 µM (active) and 3.97 µM (active) in test [11]. In [14], the AC50 was 0.951 µM (active).

Take `O=C1c2ccccc2C(=O)C1C(=O)C(c1ccccc1)c1ccc(Cl)cc1` (stereo unspecified): in test [15], the AC50 is 5.08 µM (active).

For the compound `O=c1nc(O)n(Cl)c(=O)n1Cl`, in [15], the outcome was inactive.

Regarding `CCOCn1c(-c2ccc(Cl)cc2)c(C#N)c(Br)c1C(F)(F)F`, the AC50 in [16] was 1.35 µM (active).

Take `COC(=O)Nc1cccc(OC(=O)Nc2cccc(C)c2)c1`: the result in [16] was inactive.
